# PubChem BioAssay (NCI)
# This is part of a sample that, as a whole, favours compounds with a hit. Of some 83,000 tested, about 20% had one in any assay.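 96-well plates, one dose, 48 hours. Percent growth reported; active if below 10.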 Values without a mark were called inactive. The source made the active and inactive calls.
# Columns and labels:
# Test in all cases: NCI-60 one-dose screen, 48 h (100 = growth as untreated, 0 = no growth, -100 = all killed)
# Settings in all cases: 10 µM unless noted
# [1] = test system: T-47D breast
# [2] = test system: BT-549 breast
# [3] = test system: MDA-MB-435 melanoma
# [4] = test system: SW-620 colon
# [5] = test system: MCF7 breast
# [6] = test system: HCT-116 colon
# [7] = test system: HCC-2998 colon
# [8] = test system: KM12 colon
Structure (SMILES),growth [1],growth [2],growth [3],growth [4],growth [5],growth [6],growth [7],growth [8]
C#CCNC(=O)c1cccc2c1cc(C)n2-c1nc2c(c(NCc3ccccc3)n1)CCCC2,-11.6% (active),-38.7% (active),-61.3% (active),-4.61% (active),-0.959% (active),-41.5% (active),-84.2% (active),-43.6% (active)
O=[N+]([O-])c1ccc(NC(=S)N/N=C/c2cc3ccccc3n3nnnc23)cc1,46.5%,80.4%,82.4%,24.4%,13.8%,61.3%,54%,66.9%
O=C1Nc2cc(-c3cccc(O)c3)ccc2/C1=C/c1ccc[nH]1,-0.905% (active),0.113% (active),5.05% (active),18.9%,10.5%,11.6%,14.8%,0.211% (active)
COc1ccc2[nH]c(=O)c(CN3CCN(c4nccc(-c5ccc(Cl)cc5)n4)CC3)cc2c1,73.6%,91.2%,97.9%,89.5%,83.5%,86.4%,105%,90.6%
COC(=O)N[C@H]1CCc2c(Cl)c(OC)c(OC)c(OC)c2-c2ccc(SC)c(=O)cc21,40.4%,-4.69% (active),-49.9% (active),16.1%,10.8%,0.452% (active),21.5%,1.72% (active)
CSc1nc2sc3cccc(Cl)c3n2c(=N)c1C#N,83.9%,96.7%,104%,102%,88.4%,101%,106%,101%
COc1cc(C2C3=C(COC3=O)N(CCO)c3cc4c(cc32)OCO4)cc(OC)c1OC (configuration not stated),36.7%,10.6%,-2.88% (active),18.8%,-6.88% (active),4.34% (active),-13% (active),5.43% (active)
COc1cc(C=O)ccc1OC1OC(COC(C)=O)C(OC(C)=O)C(OC(C)=O)C1OC(C)=O (configuration not stated),92.4%,102%,107%,99.7%,97.3%,100%,108%,103%
Nc1nc(Nc2ccccc2SSc2ccccc2Nc2nc(N)nc(-c3ccc(C(F)(F)F)cc3)n2)nc(-c2ccc(C(F)(F)F)cc2)n1,41.7%,75.6%,74.9%,80.4%,52.2%,51%,93.1%,44.8%
Cc1nn(-c2ccccc2)c(Oc2c(Cl)cccc2Cl)c1/C=N/N=c1\sc2ccccc2n1C,47.2%,63.6%,64.6%,34.7%,45.5%,30.1%,71.4%,44.3%
COc1ccc2c(c1)oc1c(C)c3c(c(C)c12)C(=O)N(N)C3=O,44.3%,-43.5% (active),36.8%,29.4%,57.3%,-13% (active),64.6%,22%
COc1cc(C(=O)Nc2cc3c(cc2Oc2cc(C)cc(C)c2)C(=O)N(C)[C@@H](CC(=O)N(C)O)C(=O)N3)c(Br)c(OC)c1OC,1.62% (active),-30.2% (active),-86.2% (active),-2.61% (active),-14.8% (active),-35.5% (active),-45.6% (active),-28.6% (active)
O=C(Cn1c[n+](CC(=O)c2ccc(-c3ccccc3)cc2)c2ccccc21)Nc1cccc2cccnc12,10.8%,-9.9% (active),7.5% (active),36.1%,12.6%,11.9%,6.56% (active),-31.5% (active)
O=C(CSc1nc2sc3c(c2c(=O)n1-c1ccc(Cl)cc1)CCCC3)Nc1nc(-c2cccc(Br)c2)cs1,76.9%,92.1%,97.5%,78.9%,87.4%,81.6%,107%,83.8%
CCOC(=O)/C(C#N)=C1/NNC(=Nc2cccnc2)S1,88.7%,103%,99.2%,94.9%,106%,91.9%,113%,102%
O=C(/C(=C/c1ccc([N+](=O)[O-])cc1)SCc1ccc(F)cc1)c1ccc(F)cc1,79.8%,98.2%,85%,-27.5% (active),9.8% (active),-25.2% (active),88.4%,59.8%
COc1ccc(N2CCN(c3ccc(NC4=C(Cl)C(=O)c5ncccc5C4=O)cc3)CC2)cc1,33.2%,47.8%,-4.96% (active),15.9%,8.91% (active),15.9%,80.8%,63.8%
CC1(C)NCCC[C@]2(C)[C@H]3CC(=O)[C@H]4[C@@H]5C[C@](C)(CO)CC[C@]5(C)CC[C@@]4(C)[C@]3(C)CC[C@@H]12,87.5%,103%,92.2%,98.6%,87.3%,84.1%,100%,95.4%
Cc1cccc(NC(=O)Nc2ccc(-n3cnc4cc(-c5ccc(O)cc5)ccc43)cc2)c1,4.01% (active),70.8%,25.9%,29.6%,16.9%,16.1%,63.6%,13%
CN1C(=O)NC(c2ccc3c(c2)OCO3)C=C1c1ccccc1 (configuration not stated),78.6%,90%,97.5%,78.3%,49.9%,78%,110%,88.2%
CN[C@@H](C)C(=O)N[C@H]1CCS[C@H]2CC(C)(C)[C@@H](C(=O)N[C@H]3c4ccccc4C[C@H]3OCC#CC#CCO[C@@H]3Cc4ccccc4[C@@H]3NC(=O)[C@H]3N4C(=O)[C@@H](NC(=O)[C@H](C)NC)CCS[C@H]4CC3(C)C)N2C1=O,86.1%,-15.4% (active),54.8%,105%,64.7%,99%,90.2%,110%
CCCC/C=N/NC(=S)NCc1ccccc1,88.3%,102%,98.4%,96.1%,87.7%,90.9%,109%,104%
Cc1cc(Cl)nc(N(CCNc2ccnc3cc(Cl)ccc23)Cc2ccccn2)n1,-19.6% (active),75.4%,61.7%,56.6%,53.6%,17.3%,85.7%,64.1%
CCN(CC)c1ccc(/C=N/NC(=O)CSc2nc3ccccc3c(=O)n2Cc2ccc(S(N)(=O)=O)cc2)c(O)c1,6.32% (active),33.6%,13.8%,21.4%,13.3%,21.5%,20.3%,15.2%
CCOC(=O)c1cc(C(=O)c2ccc(OC)c(OC)c2)n2ccc(/C=C/c3cc[n+](CC(=O)c4ccc(OC)c(OC)c4)cc3)cc12,89.9%,96.6%,99.4%,96.7%,91.1%,89.7%,98.8%,100%
NNC(=O)c1ccc(-n2nc(-c3ccccc3)c3ccccc32)cc1,38.1%,73.6%,93.9%,95.5%,74%,82.2%,54.8%,94.8%
COc1cc(/C=C\c2cc(/C=C\c3ccc(O)c(OC)c3)n(C(=O)COc3ccccc3)n2)ccc1O,12.4%,-3.68% (active),8.84% (active),7.35% (active),1.3% (active),3.68% (active),34.8%,8.96% (active)
CCCCC[n+]1ccc(SCC(=O)N(C)c2ccc(Oc3ccccc3)cc2)c2ccccc21,68.5%,130%,98.1%,86.4%,95.7%,92.8%,100%,102%
Cc1nn(-c2ccccc2)c(Cl)c1/C=N\N=c1/sc2ccccc2n1C,93.7%,92.8%,102%,101%,97%,84.5%,101%,106%
